ALDH1A1 inh = ALDH1A1 (human) enzyme inhibition; Purified ALDH1A1, NADH fluorescence, propionaldehyde substrate; actives 7.3% (n = 220,000); Potency, µM (highest dose often 75.3 µM), hits mostly inhibitors; P00352; active = well fitted inhibition curve with a large enough effect, not every such curve was filed as active; inconclusive = small, poorly fitted or top-dose-only effect, or another doubt; inactive = no such curve, though single readings can be large or run the other way
Target sequence (P00352 whole entry, looked up): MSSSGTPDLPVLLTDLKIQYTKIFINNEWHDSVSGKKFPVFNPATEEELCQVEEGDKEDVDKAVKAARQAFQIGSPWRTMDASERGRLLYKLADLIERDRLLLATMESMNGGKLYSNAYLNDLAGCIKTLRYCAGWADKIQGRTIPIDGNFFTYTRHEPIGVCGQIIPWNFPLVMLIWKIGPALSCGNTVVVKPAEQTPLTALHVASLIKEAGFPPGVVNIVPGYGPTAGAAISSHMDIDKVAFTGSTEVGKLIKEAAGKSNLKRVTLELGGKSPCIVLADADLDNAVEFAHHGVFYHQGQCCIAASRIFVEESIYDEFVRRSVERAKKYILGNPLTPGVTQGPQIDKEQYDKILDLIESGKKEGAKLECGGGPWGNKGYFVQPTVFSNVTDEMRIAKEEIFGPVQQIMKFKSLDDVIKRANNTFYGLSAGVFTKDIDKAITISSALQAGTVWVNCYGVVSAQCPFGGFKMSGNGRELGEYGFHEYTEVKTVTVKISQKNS
HTT ATP protect = protects HTT-Q103 PC12 cells, measured by ATP | PC12 HTT-Q103 induced, cytoprotection, ATP luminescence, 40 h | Potency, µM (highest dose often 56.4 µM), hits mostly activators | actives 0.14% (n = 230,000) | AID 1471; also: nearly all actives have a fitted effect of over 45% in size
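Quantitative HTS on tebufenozide-induced (100 nM) PC12 cells expressing HTTQ103 exon 1–GFP; compounds tested as a concentration series; survival measured via cellular ATP.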
Lamin A splicing = LMNA splicing modulation | HeLa LMNA splicing GFP/RFP minigene ratio, 48 h | Potency, µM (highest dose often 46.1 µM), usual class: inhibitors | actives 0.01% (n = 200,000) | AID 1487; active = well fitted inhibition curve with a large enough effect in the signal ratio, with a control signal flat, not every such curve was filed as active; inconclusive = small, poorly fitted or top-dose-only effect, or effect the other way, or a change in a side signal; the % refers to the signal ratio
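S3 HeLa stable clones carrying a lamin A-EGFP splicing minigene plus DsRed2 were seeded at 600 cells/well in Opti-MEM with 2% FBS, pin-dosed and incubated 48 h at 37°C. Acumen cytometry (488 nm) gave the GFP/RFP total-intensity ratio.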
HPGD inh = inhibitors of human 15-hydroxyprostaglandin dehydrogenase (HPGD). P15428. purified HPGD, NADH fluorescence kinetic, PGE2 substrate. Potency, µM, usual class: inhibitors. actives 4.3% (n = 150,000). AID 894; active = well fitted inhibition curve with a large enough effect, not every such curve was filed as active; inconclusive = small, poorly fitted or top-dose-only effect, or another doubt; inactive = no such curve, though single readings can be large or run the other way
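NADH formation kinetics: reaction with 30 uM PGE2 and 1 mM NAD+ (final), 20 nM enzyme, Tris-HCl pH 8 with Tween 20, after 15 min compound preincubation at room temperature. Fluorescence change, last versus first of five reads.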
HTT aggregate = mutant huntingtin aggregation inhibition. AID 1688. actives 1.1% (n = 220,000). Potency, µM (titrated, usually from 46.1 µM), hits mostly inhibitors. PC12 HttQ103-GFP aggregates, Acumen cytometry, 40 h; also: nearly all actives have a fitted effect of over 60% in size
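PC12 cells with ecdysone-inducible HTT exon1 Q103-GFP, induced by 100 nM tebufenozide, given compounds in a concentration series. GFP aggregates (1–25 um, 6 SD above background) counted in lysates by laser-scanning cytometry, 488 nm excitation.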
Hits are given with their value; n = inactive; u = inconclusive; x = no result shown; ! = a repeat was not active; [ ] = dose if it differs, or a comment. Hits are enriched below; roughly 8.8% of the tested compounds scored in any of these assays. Unless noted, calls follow the shape of the dose curve; as a rule, active = well fitted curve in the direction sought with a large enough effect; inconclusive = small, poorly fitted or top-dose-only effect, or another doubt; inactive = no such curve, though single readings can be large; an effect the other way counts as inactive or inconclusive.

SMILES	ALDH1A1 inh	HTT ATP protect	Lamin A splicing	HPGD inh	HTT aggregate
CCOc1ccc(-c2cc(C(=O)OC)[nH]n2)cc1	n	n[10 µM]	x	x	n[9.22 µM]
CCCN(CCC)CCCNC(=O)c1nn(-c2cccc(OC)c2)c(=O)c2ccccc12	n	n	n	x	n
O=C1[C@H]2[C@H](ON3CCCC[C@H]23)C(=O)N1c1cccc(C(F)(F)F)c1	n	n	x	x	n
Cc1ccc(NC(=O)c2ccc(N3CCOCC3)c([N+](=O)[O-])c2)cc1S(=O)(=O)N1CCOCC1	u	n[1.9 µM]	u	n	u
O=C(CCCc1ccccc1)N1CCN(c2ccc([N+](=O)[O-])cc2)CC1	22µM	n	n[0.0737 µM]	n	u
Cc1nn2c(=O)cc(COC(=O)c3ccccc3NC(=O)C(C)Oc3ccccc3)nc2s1 (configuration not stated)	x	x	n	x	x
O=C(CCSCc1ccccc1Cl)NC1CCCC1	n	n[10 µM]	n	11µM	n
Oc1cccc(O)c1O	1.5µM	n	u	10µM	n
C/C(C/C(C)=C1/SC(=S)NC1=O)=C1\SC(=S)NC1=O	u	u	x	x	n
CCOC(=O)COc1ccc2c(=O)c(-c3ccccc3)coc2c1	x	n[10 µM]	n	x	n[9.22 µM]
Cc1cc(/C=N\NC(=O)c2cccs2)c(C)n1-c1ccc2ncccc2c1	20µM	n	u	u	n
COc1cccc(C2=CC(c3ccc(OC)c(OC)c3)NC(=S)N2)c1 (configuration not stated)	14µM	n[10 µM]	x	x	n[9.22 µM]
COc1ccc(OC)c2sc(N3CCCCC3)nc12	u	n[10 µM]	n	15.8µM	n
Cc1cccc(-c2n[nH]c(=S)n2-c2ccccc2)c1[N+](=O)[O-]	n	n[10 µM]	u	n	n
COc1cccc(-c2nnc(NC(=O)c3cccc(F)c3)o2)c1	x	n[10 µM]	x	x	n[9.22 µM]
COc1ccc(CCC(=O)Nc2cccc(Cl)c2)cc1	n	x	n	n	n
Nn1c(Cc2cccc3ccccc23)nnc1SCc1c(F)cccc1Cl	n	n[10 µM]	n	22µM	n
CCc1c(C)sc(NC(=O)c2noc(C)c2[N+](=O)[O-])c1C#N	17.8µM	n	n	x	n
CCOC(=O)/C(=C\c1ccc(Cl)cc1)c1nc2sc(C)c(C)c2c(=O)[nH]1	25µM	n[10 µM]	u	22µM	u
CCC(C(=O)N1CCN(c2ccccc2OC)CC1)c1ccccc1 (configuration not stated)	40µM	x	u	n	n
CCOC(=O)NC1(Nc2ccc(Cl)cn2)Oc2ccccc2O1	12.6µM	n[4.97 µM]	u	n	n[9.22 µM]
CC(C)CC(=O)Nc1nc2ccc(S(C)(=O)=O)cc2s1	u	n[10 µM]	n	x	n[9.22 µM]
CCCOc1ccc(Br)cc1/C=N/O	n	n	n	10µM	n
C[C@@H](C(=O)NCc1ccccn1)[C@H]1C[C@]1(C)[C@H](NC(=O)OCc1ccccc1)c1ccccc1	32µM!	n	n	n	n
COc1ccc(-n2[nH]c(C)cc2=O)cc1	3.2µM	n	u	n	u
SMILES	ALDH1A1 inh	HTT ATP protect	Lamin A splicing	HPGD inh	HTT aggregate
COc1ccc(CC(N)C(=O)N[C@H]2[C@@H](O)[C@H](n3cnc4c(N(C)C)ncnc43)O[C@@H]2CO)cc1 (some centres not stated)	n	n	x	n	x
Cc1ccc(OCCn2c(=O)oc3ccc(C)cc32)cc1	u	n[10 µM]	n	x	n[9.22 µM]
Cc1cn(C)c(CC(=O)NCc2ccccc2Cl)c1C(=O)O	x	x	n	x	x
Cn1c(-c2ccc(Cl)cc2)cnc1NCc1cc2c(cc1[N+](=O)[O-])OCO2	14µM	n[10 µM]	n	n	n
CN(C(=O)c1ccc(NC(=O)c2cnccn2)cc1)C1CCCCC1	x	n[10 µM]	x	x	x
CN(CC(=O)N1CCCCCC1)S(=O)(=O)c1ccc(Br)s1	u	n	n	22µM	n
CC1=C(C(=O)Nc2cccc(C(F)(F)F)c2)C(c2ccccn2)n2ncnc2N1 (configuration not stated)	x	x	n	x	x
CN(C)c1ccc(N=NS(=O)(=O)O)cc1	10µM	n	x	n	x
O=C(O)c1ccc(N2C(=O)c3cccc(Oc4ccc(Cl)cc4)c3C2=O)cc1	n	n[10 µM]	n	1.4µM	n
O=C(CNC(=O)C12CC3CC(CC(C3)C1)C2)N1CCN(S(=O)(=O)/C=C/c2ccccc2)CC1	n	n[10 µM]	u	x	n
COc1ccc(C(=O)CCC(=O)Nc2ccc(F)cc2F)cc1	x	x	n	x	x
Cc1cccc(NC(=O)CSc2nc3ccc(NC(=O)c4ccccc4)cc3s2)c1	x	x	n	x	x
CCOC(=O)CC(NC(=O)CCc1c(C)nc2ncnn2c1C)c1ccc(C)cc1 (configuration not stated)	n	n	n	x	n
Cc1cc2c(cc(C(=O)OC(C(=O)NCc3ccco3)C(C)C)n2C)o1 (configuration not stated)	u	n	u	n	n
O=C(Nc1nnc(-c2ccncc2)o1)c1ccccc1	u	n	n	x	u
Cc1ccc(N2C(=O)C3C(C2=O)C2C=CC3C23CC3)c([N+](=O)[O-])c1 (configuration not stated)	2.5µM	n	n	x	n
Cn1c(-c2ccc(Cl)cc2)cnc1N	n	n	n	n	n
Cc1ccc(NC(=O)COc2cccc3ccc(C)nc23)c(Br)c1	u	x	n	11.2µM	n
COc1ccccc1NC(=O)C1=C(C)Nc2ncnn2C1c1ccc[nH]1 (configuration not stated)	x	x	n	x	x
O=C(NNc1ccccc1[N+](=O)[O-])Nc1ccc(Cl)c(Cl)c1	u	x	u	n	11µM
COCCNC(=S)NNc1ccccc1[N+](=O)[O-]	25µM	n	x	x	n
COc1ccc(CCNC(=O)COc2ccc(C)nc2[N+](=O)[O-])cc1OC	n	n[10 µM]	n	x	n
CCOCC(=O)NCc1ccc2c(c1)OCO2	n	n	n	12.6µM	n
CCc1[nH]c(=S)c(C#N)c2c1CCCC2	u	x	n	20µM	n
CCc1ccccc1-n1c(SCC(=O)Nc2ccc(C)cc2)nc2n[nH]c(C)c2c1=N	x	x	n	x	x
SMILES	ALDH1A1 inh	HTT ATP protect	Lamin A splicing	HPGD inh	HTT aggregate
CCc1[nH]c(=O)c(C#N)c2c1CCCC2	u	n	n	u	n
Cc1ccc(CN2CCN(Cc3c[nH]c4ccccc34)CC2CCO)o1 (configuration not stated)	n	n[10 µM]	x	x	n[9.22 µM]
O=C(NCc1ccccc1)c1cccc(Br)n1	n	n	n	32µM	n
CCOC(=O)c1c(NC(=O)Cc2cccs2)sc(C)c1C	12.6µM	n	n	u	n
CCc1ccc(CC(=S)N2CCOCC2)cc1	n	n	x	x	n
C=CCNC(=S)N1CCN(c2ccccc2Cl)CC1	x	n[10 µM]	x	x	n[9.22 µM]
C/C=C/C1=CC2=CC(=O)C(C)(OC(=O)c3c(C)cc(O)cc3O)C(=O)C2=CO1 (configuration not stated)	u	n	x	n	x
